# Reference: the supplement of paper PMC4466140
# B1: unnamed (peptide)
# chain: AAAPKHAPPPVPNET
# Biological target: ScBbc1
# Test: SPOT peptide array binding signal intensity (averaged, normalized) (arbitrary units (background-subtracted, floor 0; scale differs between SH3 domains)); higher = stronger binding of the SH3 domain to the peptide
# Procedure, shortened: (§1)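 GST-fused SH3 domains, from four yeast species, were produced in E. coli BL21(DE3) and captured on glutathione Sepharose. Membranes of cellulose carrying synthetic 15-mer peptides, in which cysteines had been replaced by serines, were exposed to each domain at 10 μg/ml overnight at 4°C in TBS-based blocking buffer. After anti-GST antibody, an HRP anti-mouse secondary and luminol, spots were imaged and quantified using Genespotter. Binding signal is normalized and background-subtracted spot intensity, averaged over replicates, in arbitrary units that differ between domains.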
row,Binder,SPOT peptide array binding signal intensity
1,B1,≤ 0

# Biological target: ScBem1-D1
# Test: as above
# Procedure, shortened: as §1
row,Binder,SPOT peptide array binding signal intensity
1,B1,≤ 0

# Biological target: ScBzz1-D1
# Test: as above
# Procedure, shortened: as §1
row,Binder,SPOT peptide array binding signal intensity
1,B1,413

# Biological target: ScBzz1-D2
# Test: as above
# Procedure, shortened: as §1
row,Binder,SPOT peptide array binding signal intensity
1,B1,≤ 0

# Biological target: ScCyk3
# Test: as above
# Procedure, shortened: as §1
row,Binder,SPOT peptide array binding signal intensity
1,B1,≤ 0

# Biological target: ScFus1
# Test: as above
# Procedure, shortened: as §1
row,Binder,SPOT peptide array binding signal intensity
1,B1,≤ 0

# Biological target: ScHof1
# Test: as above
# Procedure, shortened: as §1
row,Binder,SPOT peptide array binding signal intensity
1,B1,≤ 0

# Biological target: ScHse1
# Test: as above
# Procedure, shortened: as §1
row,Binder,SPOT peptide array binding signal intensity
1,B1,≤ 0

# Biological target: ScLsb1
# Test: as above
# Procedure, shortened: as §1
row,Binder,SPOT peptide array binding signal intensity
1,B1,≤ 0

# Biological target: ScLsb2
# Test: as above
# Procedure, shortened: as §1
row,Binder,SPOT peptide array binding signal intensity
1,B1,≤ 0

# Biological target: ScLsb3
# Test: as above
# Procedure, shortened: as §1
row,Binder,SPOT peptide array binding signal intensity
1,B1,≤ 0

# Biological target: ScLsb4
# Test: as above
# Procedure, shortened: as §1
row,Binder,SPOT peptide array binding signal intensity
1,B1,≤ 0

# Biological target: ScMyo3
# Test: as above
# Procedure, shortened: as §1
row,Binder,SPOT peptide array binding signal intensity
1,B1,1370

# Biological target: ScMyo5
# Test: as above
# Procedure, shortened: as §1
row,Binder,SPOT peptide array binding signal intensity
1,B1,1840

# Biological target: ScNbp2
# Test: as above
# Procedure, shortened: as §1
row,Binder,SPOT peptide array binding signal intensity
1,B1,≤ 0

# Biological target: ScPex13
# Test: as above
# Procedure, shortened: as §1
row,Binder,SPOT peptide array binding signal intensity
1,B1,≤ 0

# Biological target: ScRvs167
# Test: as above
# Procedure, shortened: as §1
row,Binder,SPOT peptide array binding signal intensity
1,B1,0.167

# Biological target: ScSho1
# Test: as above
# Procedure, shortened: as §1
row,Binder,SPOT peptide array binding signal intensity
1,B1,≤ 0

# Biological target: ScSla1-D1-D2
# Test: as above
# Procedure, shortened: as §1
row,Binder,SPOT peptide array binding signal intensity
1,B1,≤ 0

# Biological target: ScSla1-D3
# Test: as above
# Procedure, shortened: as §1
row,Binder,SPOT peptide array binding signal intensity
1,B1,≤ 0

# Biological target: SpAbp1-D1
# Test: as above
# Procedure, shortened: as §1
row,Binder,SPOT peptide array binding signal intensity
1,B1,≤ 0

# Biological target: SpBbc1
# Test: as above
# Procedure, shortened: as §1
row,Binder,SPOT peptide array binding signal intensity
1,B1,1.5

# Biological target: SpBzz1-D1
# Test: as above
# Procedure, shortened: as §1
row,Binder,SPOT peptide array binding signal intensity
1,B1,≤ 0

# Biological target: SpBzz1-D2
# Test: as above
# Procedure, shortened: as §1
row,Binder,SPOT peptide array binding signal intensity
1,B1,≤ 0

# Biological target: SpCyk3
# Test: as above
# Procedure, shortened: as §1
row,Binder,SPOT peptide array binding signal intensity
1,B1,≤ 0

# Biological target: SpHof1
# Test: as above
# Procedure, shortened: as §1
row,Binder,SPOT peptide array binding signal intensity
1,B1,≤ 0

# Biological target: SpHof1-2
# Test: as above
# Procedure, shortened: as §1
row,Binder,SPOT peptide array binding signal intensity
1,B1,≤ 0

# Biological target: SpHof1-3
# Test: as above
# Procedure, shortened: as §1
row,Binder,SPOT peptide array binding signal intensity
1,B1,5.75

# Biological target: SpHse1
# Test: as above
# Procedure, shortened: as §1
row,Binder,SPOT peptide array binding signal intensity
1,B1,58.8

# Biological target: SpLsb1
# Test: as above
# Procedure, shortened: as §1
row,Binder,SPOT peptide array binding signal intensity
1,B1,≤ 0

# Biological target: SpLsb4
# Test: as above
# Procedure, shortened: as §1
row,Binder,SPOT peptide array binding signal intensity
1,B1,≤ 0

# Biological target: SpMyo1
# Test: as above
# Procedure, shortened: as §1
row,Binder,SPOT peptide array binding signal intensity
1,B1,1720

# Biological target: SpNbp2
# Test: as above
# Procedure, shortened: as §1
row,Binder,SPOT peptide array binding signal intensity
1,B1,≤ 0

# Biological target: SpPex13
# Test: as above
# Procedure, shortened: as §1
row,Binder,SPOT peptide array binding signal intensity
1,B1,≤ 0

# Biological target: SpRvs167
# Test: as above
# Procedure, shortened: as §1
row,Binder,SPOT peptide array binding signal intensity
1,B1,≤ 0

# Biological target: SpSla1-D1-D2
# Test: as above
# Procedure, shortened: as §1
row,Binder,SPOT peptide array binding signal intensity
1,B1,≤ 0

# Biological target: SpSla1-D3
# Test: as above
# Procedure, shortened: as §1
row,Binder,SPOT peptide array binding signal intensity
1,B1,≤ 0
